# Reference: the supplement of paper PMC4466140
# Tests used:
# Test in all cases: SPOT peptide array binding signal intensity (averaged, normalized) (arbitrary units (background-subtracted, floor 0; scale differs between SH3 domains)); higher = stronger binding of the SH3 domain to the peptide
# AgAbp1 = biological target: AgAbp1
# Procedure, shortened: (§1)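 Spot intensities were captured after detection with anti-GST antibody, an HRP-linked anti-mouse secondary and luminol, and quantified with Genespotter. The probes were GST-fused SH3 domains from four yeast species, produced in E. coli BL21(DE3), purified on glutathione Sepharose and incubated at 10 μg/ml overnight at 4°C on cellulose-bound synthetic 15-mer peptides with cysteines replaced by serines. Binding signal is the normalized, background-subtracted spot intensity averaged over replicates, and its arbitrary units differ between domains.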
# AgBbc1 = biological target: AgBbc1
# Procedure, shortened: as §1
# AgBem1-D1 = biological target: AgBem1-D1
# Procedure, shortened: as §1
# AgBzz1-D1 = biological target: AgBzz1-D1
# Procedure, shortened: as §1
# AgBzz1-D2 = biological target: AgBzz1-D2
# Procedure, shortened: as §1
# AgCyk3 = biological target: AgCyk3
# Procedure, shortened: as §1
# AgFus1 = biological target: AgFus1
# Procedure, shortened: as §1
# AgHof1 = biological target: AgHof1
# Procedure, shortened: as §1
# AgHse1 = biological target: AgHse1
# Procedure, shortened: as §1
# AgLsb1 = biological target: AgLsb1
# Procedure, shortened: as §1
# AgLsb4 = biological target: AgLsb4
# Procedure, shortened: as §1
# AgMyo5 = biological target: AgMyo5
# Procedure, shortened: as §1
# AgNbp2 = biological target: AgNbp2
# Procedure, shortened: as §1
# AgRvs167 = biological target: AgRvs167
# Procedure, shortened: as §1
# AgSho1 = biological target: AgSho1
# Procedure, shortened: as §1
# AgSla1-D1-D2 = biological target: AgSla1-D1-D2
# Procedure, shortened: as §1
# AgSla1-D3 = biological target: AgSla1-D3
# Procedure, shortened: as §1
# CaAbp1-D1 = biological target: CaAbp1-D1
# Procedure, shortened: as §1
# CaAbp1-D2 = biological target: CaAbp1-D2
# Procedure, shortened: as §1
# CaBbc1 = biological target: CaBbc1
# Procedure, shortened: as §1
# CaBem1-D1 = biological target: CaBem1-D1
# Procedure, shortened: as §1
# CaBzz1-D1 = biological target: CaBzz1-D1
# Procedure, shortened: as §1
# CaBzz1-D2 = biological target: CaBzz1-D2
# Procedure, shortened: as §1
# CaCyk3 = biological target: CaCyk3
# Procedure, shortened: as §1
# CaFus1 = biological target: CaFus1
# Procedure, shortened: as §1
# CaHof1 = biological target: CaHof1
# Procedure, shortened: as §1
# CaHse1 = biological target: CaHse1
# Procedure, shortened: as §1
# CaLsb1 = biological target: CaLsb1
# Procedure, shortened: as §1
# CaLsb4 = biological target: CaLsb4
# Procedure, shortened: as §1
# CaMyo5 = biological target: CaMyo5
# Procedure, shortened: as §1
# CaNbp2 = biological target: CaNbp2
# Procedure, shortened: as §1
# CaRvs167 = biological target: CaRvs167
# Procedure, shortened: as §1
# CaRvs167-3 = biological target: CaRvs167-3
# Procedure, shortened: as §1
# CaSho1 = biological target: CaSho1
# Procedure, shortened: as §1
# CaSla1-D1-D2 = biological target: CaSla1-D1-D2
# Procedure, shortened: as §1
# CaSla1-D3 = biological target: CaSla1-D3
# Procedure, shortened: as §1
# ScAbp1 = biological target: ScAbp1
# Procedure, shortened: as §1
# ScBbc1 = biological target: ScBbc1
# Procedure, shortened: as §1
# ScBem1-D1 = biological target: ScBem1-D1
# Procedure, shortened: as §1
# ScBzz1-D1 = biological target: ScBzz1-D1
# Procedure, shortened: as §1
# ScBzz1-D2 = biological target: ScBzz1-D2
# Procedure, shortened: as §1
# ScCyk3 = biological target: ScCyk3
# Procedure, shortened: as §1
# ScFus1 = biological target: ScFus1
# Procedure, shortened: as §1
# ScHof1 = biological target: ScHof1
# Procedure, shortened: as §1
# ScHse1 = biological target: ScHse1
# Procedure, shortened: as §1
# ScLsb1 = biological target: ScLsb1
# Procedure, shortened: as §1
# ScLsb2 = biological target: ScLsb2
# Procedure, shortened: as §1
# ScLsb3 = biological target: ScLsb3
# Procedure, shortened: as §1
# ScLsb4 = biological target: ScLsb4
# Procedure, shortened: as §1
# ScMyo3 = biological target: ScMyo3
# Procedure, shortened: as §1
# ScMyo5 = biological target: ScMyo5
# Procedure, shortened: as §1
# ScNbp2 = biological target: ScNbp2
# Procedure, shortened: as §1
# ScPex13 = biological target: ScPex13
# Procedure, shortened: as §1
# ScRvs167 = biological target: ScRvs167
# Procedure, shortened: as §1
# ScSho1 = biological target: ScSho1
# Procedure, shortened: as §1
# ScSla1-D1-D2 = biological target: ScSla1-D1-D2
# Procedure, shortened: as §1
# ScSla1-D3 = biological target: ScSla1-D3
# Procedure, shortened: as §1
# SpAbp1-D1 = biological target: SpAbp1-D1
# Procedure, shortened: as §1
# SpBbc1 = biological target: SpBbc1
# Procedure, shortened: as §1
# SpBzz1-D1 = biological target: SpBzz1-D1
# Procedure, shortened: as §1
# SpBzz1-D2 = biological target: SpBzz1-D2
# Procedure, shortened: as §1
# SpCyk3 = biological target: SpCyk3
# Procedure, shortened: as §1
# SpHof1 = biological target: SpHof1
# Procedure, shortened: as §1
# SpHof1-2 = biological target: SpHof1-2
# Procedure, shortened: as §1
# SpHof1-3 = biological target: SpHof1-3
# Procedure, shortened: as §1
# SpHse1 = biological target: SpHse1
# Procedure, shortened: as §1
# SpLsb1 = biological target: SpLsb1
# Procedure, shortened: as §1
# SpLsb4 = biological target: SpLsb4
# Procedure, shortened: as §1
# SpMyo1 = biological target: SpMyo1
# Procedure, shortened: as §1
# SpNbp2 = biological target: SpNbp2
# Procedure, shortened: as §1
# SpPex13 = biological target: SpPex13
# Procedure, shortened: as §1
# SpRvs167 = biological target: SpRvs167
# Procedure, shortened: as §1
# SpSla1-D1-D2 = biological target: SpSla1-D1-D2
# Procedure, shortened: as §1
# SpSla1-D3 = biological target: SpSla1-D3
# Procedure, shortened: as §1
binder,measurement,setting,value
GRLRPKRIAPWHLIQ,SPOT peptide array binding signal intensity,AgAbp1,84.5
same,SPOT peptide array binding signal intensity,AgBbc1,22.8
same,SPOT peptide array binding signal intensity,AgBem1-D1,21
same,SPOT peptide array binding signal intensity,AgBzz1-D1,22
same,SPOT peptide array binding signal intensity,AgBzz1-D2,15.5
same,SPOT peptide array binding signal intensity,AgCyk3,4
same,SPOT peptide array binding signal intensity,AgFus1,106
same,SPOT peptide array binding signal intensity,AgHof1,15
same,SPOT peptide array binding signal intensity,AgHse1,542
same,SPOT peptide array binding signal intensity,AgLsb1,≤ 0
same,SPOT peptide array binding signal intensity,AgLsb4,36
same,SPOT peptide array binding signal intensity,AgMyo5,0.5
same,SPOT peptide array binding signal intensity,AgNbp2,590
same,SPOT peptide array binding signal intensity,AgRvs167,3.83
same,SPOT peptide array binding signal intensity,AgSho1,≤ 0
same,SPOT peptide array binding signal intensity,AgSla1-D1-D2,44
same,SPOT peptide array binding signal intensity,AgSla1-D3,2.5
same,SPOT peptide array binding signal intensity,CaAbp1-D1,1010
same,SPOT peptide array binding signal intensity,CaAbp1-D2,666
same,SPOT peptide array binding signal intensity,CaBbc1,156
same,SPOT peptide array binding signal intensity,CaBem1-D1,26
same,SPOT peptide array binding signal intensity,CaBzz1-D1,73
same,SPOT peptide array binding signal intensity,CaBzz1-D2,79.2
same,SPOT peptide array binding signal intensity,CaCyk3,112
same,SPOT peptide array binding signal intensity,CaFus1,178
same,SPOT peptide array binding signal intensity,CaHof1,0.75
same,SPOT peptide array binding signal intensity,CaHse1,11.8
same,SPOT peptide array binding signal intensity,CaLsb1,≤ 0
same,SPOT peptide array binding signal intensity,CaLsb4,67
same,SPOT peptide array binding signal intensity,CaMyo5,2.5
RVTRKRPREPKSTND,SPOT peptide array binding signal intensity,AgAbp1,86
same,SPOT peptide array binding signal intensity,AgBbc1,146
same,SPOT peptide array binding signal intensity,AgBem1-D1,322
same,SPOT peptide array binding signal intensity,AgBzz1-D1,18
same,SPOT peptide array binding signal intensity,AgBzz1-D2,31
same,SPOT peptide array binding signal intensity,AgCyk3,3
same,SPOT peptide array binding signal intensity,AgFus1,300
same,SPOT peptide array binding signal intensity,AgHof1,64.5
same,SPOT peptide array binding signal intensity,AgHse1,606
same,SPOT peptide array binding signal intensity,AgLsb1,3
same,SPOT peptide array binding signal intensity,AgLsb4,72
same,SPOT peptide array binding signal intensity,AgMyo5,2.5
same,SPOT peptide array binding signal intensity,AgNbp2,123
same,SPOT peptide array binding signal intensity,AgRvs167,0.667
same,SPOT peptide array binding signal intensity,AgSho1,31
same,SPOT peptide array binding signal intensity,AgSla1-D1-D2,178
same,SPOT peptide array binding signal intensity,AgSla1-D3,7.25
same,SPOT peptide array binding signal intensity,CaAbp1-D1,887
same,SPOT peptide array binding signal intensity,CaAbp1-D2,550
same,SPOT peptide array binding signal intensity,CaBbc1,346
same,SPOT peptide array binding signal intensity,CaBem1-D1,40.5
same,SPOT peptide array binding signal intensity,CaBzz1-D1,134
same,SPOT peptide array binding signal intensity,CaBzz1-D2,174
same,SPOT peptide array binding signal intensity,CaCyk3,169
same,SPOT peptide array binding signal intensity,CaFus1,734
same,SPOT peptide array binding signal intensity,CaHof1,1
same,SPOT peptide array binding signal intensity,CaHse1,35.2
same,SPOT peptide array binding signal intensity,CaLsb1,1.5
same,SPOT peptide array binding signal intensity,CaLsb4,193
same,SPOT peptide array binding signal intensity,CaMyo5,2
same,SPOT peptide array binding signal intensity,CaNbp2,266
same,SPOT peptide array binding signal intensity,CaRvs167,4
same,SPOT peptide array binding signal intensity,CaRvs167-3,79.2
same,SPOT peptide array binding signal intensity,CaSho1,327
same,SPOT peptide array binding signal intensity,CaSla1-D1-D2,146
same,SPOT peptide array binding signal intensity,CaSla1-D3,≤ 0
same,SPOT peptide array binding signal intensity,ScAbp1,50
same,SPOT peptide array binding signal intensity,ScBbc1,88
same,SPOT peptide array binding signal intensity,ScBem1-D1,76
same,SPOT peptide array binding signal intensity,ScBzz1-D1,12
same,SPOT peptide array binding signal intensity,ScBzz1-D2,10
same,SPOT peptide array binding signal intensity,ScCyk3,204
same,SPOT peptide array binding signal intensity,ScFus1,312
same,SPOT peptide array binding signal intensity,ScHof1,2.5
same,SPOT peptide array binding signal intensity,ScHse1,1040
same,SPOT peptide array binding signal intensity,ScLsb1,5.25
same,SPOT peptide array binding signal intensity,ScLsb2,11
same,SPOT peptide array binding signal intensity,ScLsb3,244
same,SPOT peptide array binding signal intensity,ScLsb4,17
same,SPOT peptide array binding signal intensity,ScMyo3,7
same,SPOT peptide array binding signal intensity,ScMyo5,4.75
same,SPOT peptide array binding signal intensity,ScNbp2,378
same,SPOT peptide array binding signal intensity,ScPex13,1.25
same,SPOT peptide array binding signal intensity,ScRvs167,20.3
same,SPOT peptide array binding signal intensity,ScSho1,862
same,SPOT peptide array binding signal intensity,ScSla1-D1-D2,779
same,SPOT peptide array binding signal intensity,ScSla1-D3,15.2
same,SPOT peptide array binding signal intensity,SpAbp1-D1,345
same,SPOT peptide array binding signal intensity,SpBbc1,2.5
same,SPOT peptide array binding signal intensity,SpBzz1-D1,184
same,SPOT peptide array binding signal intensity,SpBzz1-D2,≤ 0
same,SPOT peptide array binding signal intensity,SpCyk3,4.5
same,SPOT peptide array binding signal intensity,SpHof1,222
same,SPOT peptide array binding signal intensity,SpHof1-2,5.5
same,SPOT peptide array binding signal intensity,SpHof1-3,316
same,SPOT peptide array binding signal intensity,SpHse1,298
same,SPOT peptide array binding signal intensity,SpLsb1,11.5
same,SPOT peptide array binding signal intensity,SpLsb4,292
same,SPOT peptide array binding signal intensity,SpMyo1,3
same,SPOT peptide array binding signal intensity,SpNbp2,1040
same,SPOT peptide array binding signal intensity,SpPex13,13
same,SPOT peptide array binding signal intensity,SpRvs167,7.33
same,SPOT peptide array binding signal intensity,SpSla1-D1-D2,1
same,SPOT peptide array binding signal intensity,SpSla1-D3,5
